This assay is described as follows: cytotoxicity toward MDA-MB-231 breast cancer cells – cell-based, CellTiter-Glo luminescence, cherry-pick, cytotoxicity control for RAD54 inhibitor project, dose response (AID 651692).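 Also: more negative values mean stronger loss of viable cell signal.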 On the technique in general: Cellular ATP, detected with luciferase, serves as a proxy for viable cell number.

SMILES strings stand for the structures. Results with a measured potency or affinity are listed apart. Active and inactive are the calls of the source.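 The calls were made as follows: active = fitted half-maximal concentration for loss of cell signal no higher than twice the top valid tested concentration; inconclusive = flat curve at 30 to 70% inhibition, or poor fit; inactive = flat within 30%, signal rise, or potency above limit.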

For `CCn1cc(C(=O)NCCN(C)C)c(=O)c2cc(F)c(N3CCN(C)CC3)cc21`, the call was inactive. For `N=c1n(CCN2CCCCC2)c2ccccc2n1CC(=O)c1cccc([N+](=O)[O-])c1` the value was “inactive”; for `Nc1cccc2nc3ccccc3cc12`, “inactive”; for `Cc1c(-c2cc(Br)ccc2O)nc2cc3c(cc2c1C)OCO3`, “inactive”.

`Cc1cc(N2CCN(C)CC2)nc2ccc(NC(=S)NCCCN3CCc4ccccc4C3)cc12`: the result was inactive. In the case of `CCN1CCc2c(sc(NC(=O)c3ccc(S(=O)(=O)N4CCOCC4)cc3)c2C(=O)OC)C1`, the compound was called inactive.

Turning to `COC(=O)Nc1nnc(COc2ccccc2)s1`, the call was inactive. For `c1ccc(CNc2c3ccccc3nc3ccccc23)cc1` the value was “inactive”; for `CCCN(CCC)CCCNC(=S)Nc1ccc2nc(N3CCCC3)cc(C)c2c1`, “inactive”; for `Nc1c2ccccc2nc2ccccc12`, “inactive”. For `CCCN(CCC)CCCNC(=O)c1cc2c(=O)[nH]c3ccccc3c2s1` the value was “inactive”.

The record behind these values is PubChem BioAssay AID651692 (Broad Institute, 2012).
